This note sets out measurements from PubChem BioAssay.

Active and inactive are the calls of the source. Unless noted, the rule behind the calls is not given here.
Note: test concentration not given here.

One test in a line: P. aeruginosa biofilm formation inhibitors, primary screen, strain PAO1, LB-PBS medium, absorbance 600 nm (AID 1176). Conditions: P. aeruginosa PAO1 growth/biofilm, A600, 12 h; higher = more signal.
For `O=C1N[C@@H](Cc2ccccc2)C(=O)N2[C@@H]1C[C@@H](C(=O)O)[C@H]2c1cccc(OCCO)c1`, the z-score is 0.0499 (inactive).

For `COc1ccc([Si](C)(C)[C@@H]2[C@@H](CC(=O)N3CCC[C@H]3CO)O[C@]3(C(=O)N(c4ccccc4)c4ccccc43)[C@H]2C)cc1`, the z-score was -0.106 (inactive).

For `CC(C)N1C(=O)C[C@@](C(=O)NCC(F)(F)F)(c2ccc([N+](=O)[O-])cc2)[C@H]1c1ccc(CO)cc1`, the z-score was 0.255 (inactive).

As for `CN1C(=O)C2C=CC(C(O)C#Cc3ccccc3)N(N3CCCCC3)C2C1=O` (centres undefined), the z-score was 0.614 (inactive).

For `C=C(C)[C@@H]1CC=C(C(O)C2C=CC3C(=O)N(C)C(=O)C3N2Nc2ccccc2)CC1` (some centres undefined), the z-score is 0.751 (inactive).

Consider `C=CCOC(=O)[C@@H]1[C@H]2C(=O)O[C@H](c3ccccc3)[C@H](c3ccccc3)N2[C@H](c2ccc(OCCOC(=O)[C@@H]3C[C@@H]4C(=O)NCC(=O)N4[C@@H]3c3ccc(O)cc3)cc2)[C@@]12C(=O)Nc1ccc(I)cc12`, for which the z-score was 0.118 (inactive).

As for `COC(=O)[C@@]1(Cc2ccc(OC)cc2)[C@H]2c3cc(C(=O)N(C)C)n(CCc4ccccn4)c3C[C@H]2CN1C(=O)c1ccccc1`, the z-score was 0.908 (inactive).

The next test can be described thus: S. cerevisiae RM11-1a growth modifiers, primary screen, strain RM11-1a, OD600, basal, 24 h (AID 1177).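 Note: cultures grown under basal conditions with no added stressor.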 To be noted: OD600, 24 h, higher = more signal, called active from +8 up or from −8 down.
With `O=C1C2C=CC(C(O)Cc3ccccc3)N(n3cnnc3)C2C(=O)N1Cc1ccccc1` (centres undefined), the z-score was 0.656 (inactive).

On to `Cc1ccc(S[C@]2(C(=O)NCCCN(C)C)CC(=O)N(Cc3ccccc3C(F)(F)F)[C@@H]2c2ccc(CO)cc2)cc1`, for which the z-score was -0.329 (inactive).

Regarding `COc1cc(C(O)C2C=CC3C(=O)NC(=O)C3N2Nc2ccccn2)cc(OC)c1OC` (centres undefined), the z-score is 0.228 (inactive).

For the compound `C=CCNC(=O)[C@H]1[C@@H]2C(=O)O[C@@H](c3ccccc3)[C@@H](c3ccccc3)N2[C@@H](c2ccccc2OCCO)[C@]12C(=O)Nc1ccc(C#CCC(C(=O)OC)C(=O)OC)cc12`, the z-score is 3.57 (inactive).

Turning to `COCCOC(=O)N1C(=O)[C@@]2(c3cc(C#CCNC(N)=O)ccc31)[C@H](C(=O)N1CCN(c3ncccn3)CC1)[C@H]1C(=O)O[C@H](c3ccccc3)[C@H](c3ccccc3)N1[C@@H]2c1ccc(OCCO)cc1`, the z-score was 2.16 (inactive).

Regarding `CCOC(=O)C[C@H]1[C@H](OC(=O)c2ccc(C(=O)c3ccccc3)cc2)[C@@H](NC(=O)c2ccc3ccccc3c2)c2cc(OCCCO)ccc2N1C(=O)Cc1ccc(OC)cc1`, the z-score was 0.4 (inactive).

Take `C[C@H]1NC(=O)[C@@]23C(=O)N[C@@H](Cc4ccccc4)C2[C@H](C)[C@@]2(C)O[C@H]2C3/C=C/C/C=C\CNC(=O)[C@@H]2CCCN2C1=O` (some centres undefined): the z-score is -0.0532 (inactive).

In the case of `C=C(CCCC)/C(=C/C[C@@H](OC(=O)c1ccncc1)c1ccc(OCCO)cc1)c1cc(C(=O)OC)ccc1OC`, the z-score is 0.826 (inactive).

In the case of `CN1C(=O)C2C=CC(C(O)c3ccc([N+](=O)[O-])cc3)N(N3CCCCC3)C2C1=O` (centres undefined), the z-score is 0.189 (inactive).

Consider `CC(C)C(=C=CC[C@H](O)c1ccc(OCCO)cc1)CCO`, for which the z-score is -0.269 (inactive).

For the compound `C[C@H]1C2[C@H](Cc3ccccc3)NC(=O)[C@]23C(=O)N[C@H](Cc2ccccc2)C(=O)N2CCC[C@H]2C(=O)NC/C=C\C/C=C/C3[C@@H]2O[C@]12C` (some centres undefined), the z-score was -0.835 (inactive).

Consider `CN(C)CCCCCCNC(=O)[C@H]1C[C@H]2C(=O)N[C@@H](CCCCN)C(=O)N2[C@H]1c1cccc(OCCO)c1`, for which the z-score is -0.533 (inactive).

Regarding `C=CCC(OC(C)=O)[C@@H]1[C@@H](N(Cc2cc3ccccc3o2)C(=O)c2cccc3ccccc23)c2cc(OCCCO)ccc2N1C(=O)c1ccc(-c2ccccc2)cc1` (some centres undefined), the z-score was -0.208 (inactive).

On to `COC(=O)[C@@]1(Cc2ccc(OC)cc2)[C@H]2c3cc(C(=O)N4CCCC4)n(Cc4ccc(O)c(OC)c4)c3C[C@H]2CN1C(=O)c1ccccc1`, for which the z-score is 0.609 (inactive).

Turning to `COC(=O)[C@@]1(Cc2ccc(OC)cc2)[C@H]2c3cc(C(=O)N4CCCC4)n(Cc4ccc(C)c(F)c4F)c3C[C@H]2CN1C(=O)c1ccccc1`, the z-score is 1.41 (inactive).

For the compound `C=CCOC(=O)[C@H]1[C@@H]2C(=O)O[C@@H](c3ccccc3)[C@@H](c3ccccc3)N2[C@@H](c2ccc(OCCOC(=O)[C@@H]3C[C@@H]4C(=O)N[C@@H](CCCCNC(C)=O)C(=O)N4[C@@H]3c3ccc(O)cc3)cc2)[C@]12C(=O)Nc1ccccc12`, the z-score is 1.74 (inactive).

Turning to `COC(=O)[C@@]1(Cc2ccc(OC)cc2)[C@H]2c3cc(C(=O)N(C)C)n(Cc4ccc(S(C)(=O)=O)cc4)c3C[C@H]2CN1C(=O)c1ccccc1`, the z-score is -2.36 (inactive).
